The values below come from ChEMBL document CHEMBL3988442, “University of Dundee, Small-Polar-MMV Screening Library” (2021).

The whole screen tested about 48,000 compounds, of which about 13,000 (27%) showed an effect of 50% or more. The list shows a part of the results.

The assay relates to Wolbachia pipientis. Description: Anti-Wolbachia Cell-Based Screen. Type of assay: functional. Set-up: scale not given: in the data most compounds retested in dose-response had high values. Conditions: 5 µM.
For `O=C(NCCNc1ccccn1)N1CCSCC1`, the “Percent Effect” value is 1.97%.
Then `COc1c(CNCc2ccccc2Cn2cncn2)c(C)nn1C`, with -0.9882%.
Then `Cn1cnnc1C1CCCN(C(=O)c2cc(Cl)c3c(c2)OCO3)C1` (configuration not stated), with -3.548%.
Then `Nc1cc(C(=O)NC2CCCN(CCCc3ccccc3)C2)ccn1` (configuration not stated), with 96.33%; and `Cc1noc([C@H]2C[C@H]3OCC[C@H]3N(Cc3ccc(F)cc3)C2)n1.O=C(O)C(F)(F)F`, with 9.305%.
For the molecule `CC(=O)NCC[C@H]1CC(C)(C)Oc2ccccc21`, the “Percent Effect” value turned out to be 133.5%.
Then `O=C(CC1CC1)N1CCC2(COCc3cnc(-c4ccccc4)nc32)C1` (configuration not stated), with -2.156%; and `CCc1nc(C2CCCN(C(=O)C3=NN(CC)C(=O)CC3)C2)no1` (configuration not stated), with 20.67%; and `CN(Cc1ccco1)C(=O)CN1CCCC1Cn1cccn1` (configuration not stated), with -1.962%.
Then `Cc1cc(C(=O)Nc2cnn(CC(=O)NC3CCCC3)c2)c(C)s1`, with 2.888%; and `O=C(Nc1cnn(CC(=O)N2CCCO2)c1)c1ccccc1`, with 1.203%.
Consider `Cc1ccc(C(=O)N2CCc3ncnc(-c4cnn(C)c4)c3CC2)o1`, for which the “Percent Effect” value was found to be 96.64%.
Consider `CN(C)C(=O)c1ccc2c(c1)N(C)C(CC(=O)NCCC(C)(C)C)CO2` (configuration not stated), for which the “Percent Effect” value was 1.305%.
The figure for `O=C(c1cc(C2CC2)[nH]n1)N1CCN(c2nccs2)CC1` is -6.646%; for `CCOCC1CN(CCOc2ccc(Cl)cc2)Cc2c1cnn2C.O=C(O)C(F)(F)F.O=C(O)C(F)(F)F` (configuration not stated) it is -5.642%.
The figure for `N#CC1CCCN(c2ncnc3c2CCN(Cc2ccccc2)CC3)C1` (configuration not stated) is 115%; for `COc1ccccc1CC(=O)N1CC[C@H](O)[C@]2(CCCO2)C1` it is 123.7%.
The figure for `Cc1cc(-c2nn3c(C(C)C)nnc3s2)on1` is 113.9%; for `COc1cccc(NC(=O)Cc2c(C)nc3c(c2C)c(=O)[nH]n3C)c1` it is 0.5633%.
For `CC(C)[C@@H]1CN(C(=O)NCc2ccco2)C[C@H]1N(C)C`, the “Percent Effect” value worked out at -15.37%.
For `CCNC(=O)CC1CC2(CCN(C(C)=O)CC2)c2cc(F)ccc21` (configuration not stated), the “Percent Effect” value worked out at -4.484%.
The figure for `Cc1ccc(C(C(=O)O)N(C)CCN2CCOCC2)c(F)c1` (configuration not stated) is -0.2175%; for `CCNC(=O)C1CCN(Cc2ccc(C(=O)Nc3cnns3)cc2)C1` (configuration not stated) it is 106%; for `c1cc(-c2nnc3sc(CCN4CCCC4)nn23)ccn1` it is 107.3%.
Then `Cc1c(-c2cc(-c3cnn(C)c3C)n(CC(=O)NC3CC3)n2)cnn1C`, with 78.99%; and `CNc1cc(-c2ccncc2)ncn1`, with 104.2%; and `CCC(C(=O)NC1(C(N)=O)CCCC1)n1cccn1` (configuration not stated), with -7.452%.
The figure for `O=C(CO)N1CCN(S(=O)(=O)CCCF)CC1` is -8.107%; for `COCCC(=O)N1CCN(CC2CC2)c2ccccc21` it is -5.529%.
Turning to `Cc1ccc2nc(NCCCN3CCCCCC3=O)n(C)c(=O)c2c1`, the “Percent Effect” value is on record as 5.904%.
The figure for `Cc1cc(C)c2c(N(C)CC3COCCO3)ncnc2n1` (configuration not stated) is -3.038%.
The figure for `CC(C)N(C)Cc1cn2c(n1)CN(C(=O)Cc1ccccc1)CC2.O=C(O)C(F)(F)F` is 114%.
`CCc1ncc2c(n1)CN(CC(=O)NCCOc1ccccc1)CC2`: the “Percent Effect” value is on record as -2.298%.
The figure for `CCN(CC1CCCO1)C(=O)Nc1ccc(F)cc1OC` (configuration not stated) is -0.9971%; for `Cc1noc([C@@H]2C[C@@H]3CCN(c4nnc(C)s4)C[C@H]3O2)n1.O=C(O)C(F)(F)F` it is 122.4%; for `O=C(C1CCC1)N1CCC(C(=O)N2CCC(c3ccc(F)cc3)C2)CC1` (configuration not stated) it is 15.47%.
`CNC(=O)C1CCCCN1C(=O)c1csc(-c2ccc(C)o2)n1` (configuration not stated): the “Percent Effect” value is recorded as -2.315%.
Take `O=C(NCc1cccc(N2CCCCC2=O)c1)[C@@H](O)c1ccccc1`: the “Percent Effect” value was -1.556%.
Then `CNC(=O)C(C)NC(=O)c1ccc(Oc2cccnc2)cc1` (configuration not stated), with -6.707%; and `Cc1nccn1C1CCCN(C(=O)CCc2nc(C(C)C)no2)C1` (configuration not stated), with 10.57%.
Regarding `CCC(CC)c1cc(CNC(=O)N2CCN(CC)CC2)on1`, the “Percent Effect” value is recorded as 1.8%.
Then `CCc1nnc2n1CCN(C(=O)c1cnc(-c3cccs3)s1)C2`, with -0.7102%.
Then `O=C(C1=CCCCC1)N1CCO[C@H]2[C@H](Oc3ccccn3)CC[C@@H]21.O=C(O)C(F)(F)F`, with -5.477%.
The figure for `Cc1ccc(OCC(=O)N2C[C@@H]3CN(C)CCO[C@@H]3C2)cc1.O=C(O)C(F)(F)F` is -15%; for `CNC(=O)COc1ccccc1CNCc1c(C)noc1C` it is -55.32%; for `CN(C)C(=O)CS(=O)(=O)Cc1cc(Cl)c2c(c1)OCO2` it is 2.003%.
As to `Cc1nc(N2CCCC2)nc(C)c1NC(=O)c1ccco1`, the “Percent Effect” value is recorded as 8.53%.
The figure for `O=C(Cc1csc(-c2ccccc2F)n1)NCc1cccc(C(=O)O)c1` is 94.98%; for `COc1ccccc1C(=O)N1CCCC1Cn1cc(C)cn1` (configuration not stated) it is -4.126%; for `CC(C)c1cccc(S(=O)(=O)NCCCN2CCC(O)CC2)c1` it is -12.32%.
Regarding `CCn1ncc2c1C(COCC1CC1)CN(C(=O)c1cccs1)C2` (configuration not stated), the “Percent Effect” value is given as 2.096%.
Then `O=C(NCC1CCOC1)c1cc(-c2ccc(Cl)cc2)n[nH]1` (configuration not stated), with -17.32%.
The figure for `Cc1cccc(CN2CCc3c(CNC(=O)CC#N)nn(C)c3C2)n1.O=C(O)C(F)(F)F` is -9.631%; for `COc1ccc(C2CCCCCN2Cc2nnc(C)o2)cc1` (configuration not stated) it is -42.58%.
The figure for `Cc1ccc(C(=O)Nc2nnc(C3CC3)s2)c(-n2cnnn2)c1C` is 95.77%.
Turning to `COCCCNC(=O)CN(C)C(=O)c1cc(C)ccc1N(C)C(C)C`, the “Percent Effect” value was -2.233%.
The figure for `Cc1nn(CN(CC2CCOC2)C2CC2)c(=O)c2ccccc12` (configuration not stated) is -4.031%.
